An excerpt weighted towards active compounds, which were near 2.4% of everything screened.
PABP polyA inh = PABP poly(A) RNA binding inhibitors, primary screen, biochemical, fluorescence polarization, uHTS. Polyadenylate-binding protein 1 (Homo sapiens), P11940. calls only at 35 µM. actives 1% (n = 290,000). AID 2014, 2009;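 note: calls also rest on retests at 20 µM and on dose response follow-up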
PABP1 MLLE inh = inhibitors of PABP1 MLLE–PAM2 peptide binding, primary screen, biochemical, fluorescence polarization, FITC-PAM2, GST-MLLE; actives 0.36% (n = 360,000); inhibition, % at 20 µM; Polyadenylate-binding protein 1 (Homo sapiens), P11940; in the data active = inhibition above about 35%, passing the limit was not always enough;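 note: plate controls were DMSO wells with GST-MLLE for no effect and wells lacking GST-MLLE protein for full effect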
PHOSPHO1 block = PubChem AID 1565; Phosphoethanolamine/phosphocholine phosphatase (Homo sapiens), Q8TCT1; inhibition, % at 13.3 µM; actives 1.1% (n = 290,000); recombinant PHOSPHO1, absorbance phosphatase assay; in the data active = inhibition above about 60%
Target sequence (Q8TCT1 whole entry, looked up): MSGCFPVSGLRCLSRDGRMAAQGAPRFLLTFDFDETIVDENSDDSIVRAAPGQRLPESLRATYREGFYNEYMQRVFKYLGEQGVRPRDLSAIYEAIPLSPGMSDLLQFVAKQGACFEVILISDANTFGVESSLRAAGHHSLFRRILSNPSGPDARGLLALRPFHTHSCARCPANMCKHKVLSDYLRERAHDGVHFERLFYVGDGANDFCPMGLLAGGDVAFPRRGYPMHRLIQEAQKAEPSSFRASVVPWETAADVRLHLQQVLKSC
Efa HMGR inh = inhibitors of E. faecalis class II HMGR, primary screen, biochemical, Enterococcus faecalis; HMG-CoA reductase (Enterococcus faecalis, mvaE); purified E. faecalis HMGR, NADPH absorbance 340 nm kinetic; inhibition, % at 10 µM; actives 0.41% (n = 190,000);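 active = inhibition above a set limit, the median over all tested compounds plus 3 SD, cut at about 9.5% in these data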;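 note: enzyme runs in reverse so mevalonate oxidation gives rising NADPH absorbance; 0% = complete reaction with DMSO and 100% = background rate lacking mevalonate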
eIF4H inh = human eIF4H binding inhibitors, primary screen, translation initiation inhibitor project, biochemical, uHTS, fluorescence polarization | eIF4H fluorescence polarization binding assay | inhibition, % at 35 µM | actives 0.94% (n = 290,000);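 note: calls also rest on retests at 20 µM and on dose response follow-up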
* hit, by the source's call; i = inactive; ? = inconclusive; . = not tested or not shown; + = active, no number. Unless noted, the rule behind the calls is not given here.

SMILES | PABP polyA inh | PABP1 MLLE inh | PHOSPHO1 block | Efa HMGR inh | eIF4H inh
O=C(Cn1c(=O)n(Cc2ccco2)c(=O)c2c3c(sc21)CCCCC3)Nc1ccccc1 | + | 5.8 | 37.5 | -0.4 | 78.1*
Cc1cc(C(=O)NC(C)C2CCCO2)no1 (stereo not given) | i | -10.2 | 60.0* | 1.6 | 1.5
CC(C)(C)NC(=O)CSc1nc2ccccc2n1-c1ccccc1 | i | -3.5 | 61.5* | -1.9 | -7.6
CC(C)CC(N)c1csc(Nc2cnccn2)n1 (stereo not given) | . | -7.5 | . | . | .
O=C(OC1C2C=CC1C1C(=O)NC21)c1ccccc1 (stereo not given) | . | 2.9 | . | . | .
O=C(Nc1cccc(Cl)c1)c1cc(N=Nc2ccc([N+](=O)[O-])cc2Cl)ccc1O | + | -4.8 | -14.7 | . | 80.6
CC(C)C[C@H](NC(=O)c1ccc(OC2CCN(C(=O)C3CC3)CC2)cc1)C(N)=O | i | 6.0 | 1.2 | -4.9 | -8.5
CCn1c(N)c(C(N)=O)sc1=S | ? | 32.9 | 37.9 | 0.6 | ?
N#Cc1ccsc1NC(=O)COC(=O)CCCSc1nc2ccccc2s1 | + | -17.6 | 10.8 | -2.3 | 101.7*
N#Cc1c(N)n(CCNC(=O)c2ccc(Cl)cc2)c2nc3ccccc3nc12 | i | -3.1 | -13.2 | -6.8 | 15.7
CC(=O)c1sc2nc(-c3cccs3)ccc2c1N | i | 21.6 | 73.1* | -1.2 | 9.3
S=c1[nH]nc(-c2ccccn2)n1/N=C/c1ccc(-c2ccccc2Br)o1 | i | -33.8 | 61.6* | -3.7 | 30.8
O=c1c(O)cccc2cc(O)c(O)c(O)c12 | + | 37.6* | -5.9 | . | 102.4*
CC(CCCC(C)(C)O)NC(=O)c1ccc(OC2CCN(C(=O)C3CC3)CC2)cc1 (stereo not given) | i | -5.3 | 23.9 | 10.0* | -0.5
COc1ccccc1NC(=O)CCc1nnc2ccc(N3CCN(C)CC3)nn12 | . | -2.0 | 41.2 | . | .
CCN(Cc1ccccc1)C(=O)CCS(=O)(=O)c1cc2c(cc1Cl)NC(=O)CO2 | i | 3.1 | -3.5 | . | -21.5
Cc1cc(C)cc(C(=O)Nc2c3c(nn2C(C)(C)C)CS(=O)(=O)C3)c1 | i | 11.3 | 34.4 | . | 0.0
Cc1ccc(C(N)=S)c(C)c1 | . | 40.0* | . | -3.5 | .
Cc1ccc(NC(=O)COC(=O)c2ccccc2-c2nc3ccccc3s2)c(C)c1 | i | -2.6 | -10.9 | -0.3 | 1.5
CC(=O)c1cccc(NC(=O)N2C3CCCC2CC(NC(=O)C2CC2)C3)c1 (stereo not given) | i | 5.0 | 22.4 | . | 1.4
O=C(NN=Cc1c(O)ccc2ccccc12)c1ccc2c(c1)OCO2 | . | -10.7 | . | . | .
O=C(Cn1c(=O)n(Cc2ccco2)c(=O)c2c3c(sc21)CCCCC3)c1ccccc1 | + | -15.6 | -36.2 | -0.4 | 74.2*
CCN1CCN(CCNC(=O)CCCn2nc(C)c3c(C)n(-c4ccc(C)cc4)nc3c2=O)CC1 | i | -3.2 | 20.7 | . | -14.3
C/C=C/C=C/C(=O)[C@@H]1[C@@H]([C@]2(C)OC(=O)C(C)=C2O)[C@H]2/C(=C(O)/C=C/C=C/C)C(=O)[C@]1(C)C(=O)C2(C)O (stereo not given in full) | i | -7.5 | 17.5 | . | 60.7*
C=CCNc1nc2cc(-c3ccc(C(=O)N4CCOCC4)cc3)sc2c(=O)n1C | . | -2.1 | . | . | .
SMILES | PABP polyA inh | PABP1 MLLE inh | PHOSPHO1 block | Efa HMGR inh | eIF4H inh
CC(=O)c1ccc(N2CCN(C(=O)CCS(=O)(=O)c3ccc4c(c3)NC(=O)CS4)CC2)cc1 | i | 0.2 | 59.4 | . | 4.0
COc1ccc(Cn2nnnc2C(c2cc3ccc(OC)cc3[nH]c2=O)N2CCCCCC2)cc1 (stereo not given) | i | -4.1 | 85.6* | 1.2 | 9.4
O=C(N/N=C/c1c[nH]c2ccccc12)c1ccn(Cc2ccc(Cl)cc2Cl)n1 | i | 0.8 | 37.9 | -1.7 | -6.6
COc1ccc(C(=O)NCc2ccc3c(c2)OCO3)cc1 | i | -10.2 | 21.9 | -0.2 | -3.8
O=C(Cn1sc2ccccc2c1=O)NC12CC3CC(CC(C3)C1)C2 | i | 53.4* | 83.5* | 0.9 | 1.5
O=C(CNc1cccc([N+](=O)[O-])c1)N/N=C/c1ccc([N+](=O)[O-])o1 | i | -10.0 | 30.5 | -5.2 | 39.4
CNc1nc(-c2ccccc2)nc(-c2ccc(OC)cc2)c1C#N | i | 2.9 | 48.9 | 12.7* | -8.9
Fc1cccc(-n2c(-c3ccco3)nc3nc4ccccc4nc32)c1 | + | -45.4 | 18.1 | 3.9 | 57.4
O=c1/c(=C/c2ccco2)sc2nc(-c3ccccc3Br)nn12 | + | 5.4 | 97.8* | -0.1 | 44.9*
O=C(NCc1cccnc1)c1[nH]c(C(F)(F)F)nc1-c1ccccc1 | . | -10.2 | . | . | .
CCOc1ccc2c(c1)C(C)=CC(C)(C)N2S(=O)(=O)c1ccc(F)cc1 | i | 5.2 | 46.0 | . | -0.7
COc1ccc(-c2n[nH]c(=S)n2-c2ccc(C)cc2)cc1 | i | -0.5 | 6.5 | . | 6.2
COC(=O)CCC(=O)Nc1cccc([N+](=O)[O-])c1 | i | 6.9 | -3.9 | -3.2 | -9.2
CNC(C)C(=O)NC(C(=O)NC(C)C(=O)Nc1cccc2ccccc12)C(C)C (stereo not given) | . | -4.5 | . | . | .
O=C(CSc1nc(O)c(Cc2ccccc2)c(=O)[nH]1)Nc1nnc(SCc2ccccc2)s1 | i | 36.9* | 7.6 | -3.9 | 1.0
CCOc1ccc(NC(=O)CCN2C(=S)NC(C)(C)CC2C)cc1 (stereo not given) | + | -49.3 | -19.1 | -0.1 | 5.7*
COc1cccc(NC(=O)C2CCN(C(=O)NC3CCCCC3)CC2)c1 | i | -1.4 | 62.9* | . | -10.1
COc1cc(C#N)c(N=C(SCC#N)N2CCOCC2)cc1OC | i | -4.2 | 5.8 | -4.7 | -5.9
O=C(Nc1cc(Cl)ccc1N1CCCC1)C1=COCCO1 | . | 12.5 | . | . | .
O=C(/C=C/c1cccs1)c1ccc(NC(=O)c2ccccc2F)cc1 | i | -6.5 | 19.1 | 17.7* | -6.2
Cc1ccc(C=C2C(Cl)=C(Cl)C(Cl)=C2Cl)cc1 | + | . | -14.7 | . | 101.5*
CCn1c(-c2cc(-c3ccc(OC(C)C)cc3)nc3ccccc23)n[nH]c1=S | i | -82.9 | 97.4* | -2.1 | -4.5
O=C1OC(c2ccccc2)=N/C1=C\C=C\c1ccco1 | i | -8.8 | -3.1 | -5.7 | 5.4
S=c1[nH]nc(-c2ccncc2)n1/N=C/c1ccccc1 | i | -41.4 | 11.6 | -9.6 | 0.2
COCC1CCCCC1OS(N)(=O)=O (stereo not given) | i | -13.0 | -1.7 | . | -2.8
Nc1cc(Nc2ccccc2)c2nonc2c1[N+](=O)[O-] | i | 55.9* | 15.0 | . | -6.4
COC(=O)c1sc2nc(N3CCCCC3)c3c(c2c1N)CCCC3 | i | -0.2 | 20.4 | -4.0 | -3.8
N#C/C(=C\c1ccc(OC(=O)c2ccc(Cl)s2)cc1)c1nc2ccccc2[nH]1 | + | 15.8 | -2.4 | -2.9 | 51.4*

Source: PubChem
